Results reported in the supplement of paper PMC11732987, “Enantioselective OTUD7B fragment discovery through chemoproteomics screening and high-throughput optimisation” (Communications Chemistry, 2025).

Tests used:
Test in all cases: log2 ratio of Biotin-Ahx-Ub-VS probe labelling (fragment/DMSO); higher = less target engagement (more negative = stronger competition), active = hit call of the paper (q ≤ 0.05, log2 ratio ≤ -1)
Conditions in all cases: compound concentration: 200 uM; treatment time: 3 h
OTUD6B = target: T1, OTUD6B (UniProt Q8N6M0)
T1 sequence (whole entry): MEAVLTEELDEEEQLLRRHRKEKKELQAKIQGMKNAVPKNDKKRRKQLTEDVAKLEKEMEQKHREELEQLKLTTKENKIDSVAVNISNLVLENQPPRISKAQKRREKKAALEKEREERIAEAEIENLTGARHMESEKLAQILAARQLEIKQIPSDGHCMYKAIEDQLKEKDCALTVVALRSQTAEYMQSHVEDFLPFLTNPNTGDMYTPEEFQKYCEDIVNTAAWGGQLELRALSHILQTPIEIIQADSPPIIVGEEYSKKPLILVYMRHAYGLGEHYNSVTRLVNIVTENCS
In short: (§1)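 HEK293T lysate (495 µg per sample, in Tris/CHAPS/IGEPAL buffer with protease inhibitors) was exposed in triplicate for 3 h to fragment at 200 µM or to vehicle, then to Biotin-Ahx-Ub-VS at 0.5 µM final for 1 h. Labelled DUBs were enriched on NeutrAvidin, digested with LysC and trypsin, and analysed by diaPASEF LC-MS/MS. Spectronaut label-free quantities were normalised to the global median, and values are average log2 ratios of fragment over vehicle from an unpaired t-test. Only proteins with ≥2 unique peptides were used.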

OTUD7B = target: T2, OTUD7B (UniProt Q6GQQ9)
T2 sequence (whole entry): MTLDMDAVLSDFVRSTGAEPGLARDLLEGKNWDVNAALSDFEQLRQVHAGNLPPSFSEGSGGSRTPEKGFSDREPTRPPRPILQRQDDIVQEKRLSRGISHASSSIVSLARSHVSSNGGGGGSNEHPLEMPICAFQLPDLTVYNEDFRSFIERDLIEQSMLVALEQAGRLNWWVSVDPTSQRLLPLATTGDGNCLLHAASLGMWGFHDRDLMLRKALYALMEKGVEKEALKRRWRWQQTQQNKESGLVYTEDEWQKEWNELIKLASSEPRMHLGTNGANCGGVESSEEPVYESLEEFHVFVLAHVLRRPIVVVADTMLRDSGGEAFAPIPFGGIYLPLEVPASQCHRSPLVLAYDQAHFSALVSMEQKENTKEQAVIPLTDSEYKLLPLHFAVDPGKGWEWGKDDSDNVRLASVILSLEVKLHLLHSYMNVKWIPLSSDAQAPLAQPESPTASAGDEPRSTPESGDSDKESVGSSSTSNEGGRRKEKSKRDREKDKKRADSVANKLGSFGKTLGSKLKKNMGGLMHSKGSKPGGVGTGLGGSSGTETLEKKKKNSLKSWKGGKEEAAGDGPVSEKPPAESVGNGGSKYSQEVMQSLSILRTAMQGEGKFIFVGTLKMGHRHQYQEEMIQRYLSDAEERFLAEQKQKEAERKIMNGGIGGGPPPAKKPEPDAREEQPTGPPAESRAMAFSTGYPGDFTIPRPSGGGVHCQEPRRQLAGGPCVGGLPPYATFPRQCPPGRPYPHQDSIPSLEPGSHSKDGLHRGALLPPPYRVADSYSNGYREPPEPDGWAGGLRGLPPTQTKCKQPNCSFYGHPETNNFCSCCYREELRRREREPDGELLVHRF
In short: as §1

PRPF8 = PRPF8 (UniProt Q6P2Q9)
In short: as §1

PSMD7 = target: T3, PSMD7 (UniProt P51665)
T3 sequence (whole entry): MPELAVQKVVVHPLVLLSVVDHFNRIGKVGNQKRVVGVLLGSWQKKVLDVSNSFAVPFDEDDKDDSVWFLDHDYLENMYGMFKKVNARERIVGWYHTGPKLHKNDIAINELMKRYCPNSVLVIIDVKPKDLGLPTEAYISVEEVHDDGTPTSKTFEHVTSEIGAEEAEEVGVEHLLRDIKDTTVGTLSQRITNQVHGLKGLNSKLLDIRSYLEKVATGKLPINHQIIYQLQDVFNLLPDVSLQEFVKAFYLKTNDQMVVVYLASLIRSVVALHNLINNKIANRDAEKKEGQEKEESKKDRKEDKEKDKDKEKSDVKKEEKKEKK
In short: as §1

UCHL1 = UCHL1 (UniProt P09936)
Chain of UCHL1 (P09936 whole entry, looked up): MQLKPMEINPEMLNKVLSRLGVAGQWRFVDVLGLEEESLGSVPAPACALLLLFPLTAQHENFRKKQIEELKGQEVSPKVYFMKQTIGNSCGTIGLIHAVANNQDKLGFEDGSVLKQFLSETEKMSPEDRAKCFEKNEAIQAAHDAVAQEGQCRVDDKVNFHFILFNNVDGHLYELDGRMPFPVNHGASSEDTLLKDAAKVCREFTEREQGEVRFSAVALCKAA
In short: as §1

UCHL3 = target: T4, UCHL3 (UniProt P15374)
T4 sequence (whole entry): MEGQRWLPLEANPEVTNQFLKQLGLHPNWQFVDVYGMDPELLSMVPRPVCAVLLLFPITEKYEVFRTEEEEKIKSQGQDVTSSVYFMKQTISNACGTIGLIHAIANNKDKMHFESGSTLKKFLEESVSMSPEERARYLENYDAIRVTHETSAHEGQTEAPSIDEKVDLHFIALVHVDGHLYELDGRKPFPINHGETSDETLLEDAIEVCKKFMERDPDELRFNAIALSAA
In short: as §1

UCHL5 = target: T5, UCHL5 (UniProt Q9Y5K5)
T5 sequence (whole entry): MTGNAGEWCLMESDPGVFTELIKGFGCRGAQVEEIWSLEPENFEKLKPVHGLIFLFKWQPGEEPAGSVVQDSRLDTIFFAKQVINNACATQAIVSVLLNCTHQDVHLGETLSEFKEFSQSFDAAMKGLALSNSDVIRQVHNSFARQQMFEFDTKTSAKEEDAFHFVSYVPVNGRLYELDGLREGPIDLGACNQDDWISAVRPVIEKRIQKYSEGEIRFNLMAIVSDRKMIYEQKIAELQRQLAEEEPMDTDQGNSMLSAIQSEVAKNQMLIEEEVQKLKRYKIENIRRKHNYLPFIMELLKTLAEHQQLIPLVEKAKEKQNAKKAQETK
In short: as §1

USP10 = USP10 (UniProt Q14694)
Chain of USP10 (Q14694 whole entry): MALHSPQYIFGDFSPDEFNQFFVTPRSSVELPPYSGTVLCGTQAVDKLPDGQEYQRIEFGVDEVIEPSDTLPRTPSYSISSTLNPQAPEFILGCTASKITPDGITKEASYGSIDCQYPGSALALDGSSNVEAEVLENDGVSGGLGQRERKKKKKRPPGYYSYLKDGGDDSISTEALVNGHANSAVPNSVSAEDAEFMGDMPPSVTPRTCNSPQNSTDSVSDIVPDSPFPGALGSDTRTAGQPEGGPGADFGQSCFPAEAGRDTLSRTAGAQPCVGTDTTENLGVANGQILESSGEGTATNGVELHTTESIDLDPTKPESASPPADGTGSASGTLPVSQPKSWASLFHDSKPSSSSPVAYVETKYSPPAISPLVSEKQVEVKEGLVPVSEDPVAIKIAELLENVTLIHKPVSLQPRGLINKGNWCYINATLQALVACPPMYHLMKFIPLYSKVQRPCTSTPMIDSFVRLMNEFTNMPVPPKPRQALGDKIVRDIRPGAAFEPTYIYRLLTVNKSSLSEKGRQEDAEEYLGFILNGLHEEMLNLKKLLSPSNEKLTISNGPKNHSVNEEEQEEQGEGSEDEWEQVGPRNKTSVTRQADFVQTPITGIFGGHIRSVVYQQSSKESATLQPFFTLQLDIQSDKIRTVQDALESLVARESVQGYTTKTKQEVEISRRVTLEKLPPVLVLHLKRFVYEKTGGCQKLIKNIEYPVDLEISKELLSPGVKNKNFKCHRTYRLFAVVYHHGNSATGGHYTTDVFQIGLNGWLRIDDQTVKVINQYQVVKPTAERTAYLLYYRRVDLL
In short: as §1

USP15 = target: T6, USP15 (UniProt Q9Y4E8)
T6 sequence (whole entry): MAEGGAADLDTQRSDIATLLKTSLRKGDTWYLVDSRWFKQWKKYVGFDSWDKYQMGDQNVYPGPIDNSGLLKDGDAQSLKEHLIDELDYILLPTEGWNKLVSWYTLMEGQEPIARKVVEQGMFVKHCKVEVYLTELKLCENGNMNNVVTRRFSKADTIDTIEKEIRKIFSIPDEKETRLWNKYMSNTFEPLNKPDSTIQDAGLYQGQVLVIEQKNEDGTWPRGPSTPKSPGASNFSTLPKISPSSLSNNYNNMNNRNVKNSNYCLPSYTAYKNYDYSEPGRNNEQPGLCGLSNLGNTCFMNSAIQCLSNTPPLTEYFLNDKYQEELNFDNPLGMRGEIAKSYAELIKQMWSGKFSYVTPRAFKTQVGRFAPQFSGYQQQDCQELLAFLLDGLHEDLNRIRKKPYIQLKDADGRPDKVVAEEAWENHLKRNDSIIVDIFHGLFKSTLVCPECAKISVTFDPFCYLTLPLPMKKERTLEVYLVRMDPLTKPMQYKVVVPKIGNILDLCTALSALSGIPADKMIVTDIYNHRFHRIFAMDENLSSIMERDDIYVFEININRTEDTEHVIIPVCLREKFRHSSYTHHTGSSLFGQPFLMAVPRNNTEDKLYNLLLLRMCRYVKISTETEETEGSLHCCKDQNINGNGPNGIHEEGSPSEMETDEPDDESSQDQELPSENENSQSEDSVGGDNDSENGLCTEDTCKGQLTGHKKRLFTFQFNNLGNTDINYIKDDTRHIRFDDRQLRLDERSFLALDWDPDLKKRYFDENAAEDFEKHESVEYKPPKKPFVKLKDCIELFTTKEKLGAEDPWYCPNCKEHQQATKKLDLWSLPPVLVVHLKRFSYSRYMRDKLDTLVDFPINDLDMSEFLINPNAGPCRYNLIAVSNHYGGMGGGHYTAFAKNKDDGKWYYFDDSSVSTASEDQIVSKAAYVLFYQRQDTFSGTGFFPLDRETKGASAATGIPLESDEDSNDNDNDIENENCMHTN
In short: as §1

USP16 = USP16 (UniProt Q9Y5T5)
Chain of USP16 (Q9Y5T5 whole entry, looked up): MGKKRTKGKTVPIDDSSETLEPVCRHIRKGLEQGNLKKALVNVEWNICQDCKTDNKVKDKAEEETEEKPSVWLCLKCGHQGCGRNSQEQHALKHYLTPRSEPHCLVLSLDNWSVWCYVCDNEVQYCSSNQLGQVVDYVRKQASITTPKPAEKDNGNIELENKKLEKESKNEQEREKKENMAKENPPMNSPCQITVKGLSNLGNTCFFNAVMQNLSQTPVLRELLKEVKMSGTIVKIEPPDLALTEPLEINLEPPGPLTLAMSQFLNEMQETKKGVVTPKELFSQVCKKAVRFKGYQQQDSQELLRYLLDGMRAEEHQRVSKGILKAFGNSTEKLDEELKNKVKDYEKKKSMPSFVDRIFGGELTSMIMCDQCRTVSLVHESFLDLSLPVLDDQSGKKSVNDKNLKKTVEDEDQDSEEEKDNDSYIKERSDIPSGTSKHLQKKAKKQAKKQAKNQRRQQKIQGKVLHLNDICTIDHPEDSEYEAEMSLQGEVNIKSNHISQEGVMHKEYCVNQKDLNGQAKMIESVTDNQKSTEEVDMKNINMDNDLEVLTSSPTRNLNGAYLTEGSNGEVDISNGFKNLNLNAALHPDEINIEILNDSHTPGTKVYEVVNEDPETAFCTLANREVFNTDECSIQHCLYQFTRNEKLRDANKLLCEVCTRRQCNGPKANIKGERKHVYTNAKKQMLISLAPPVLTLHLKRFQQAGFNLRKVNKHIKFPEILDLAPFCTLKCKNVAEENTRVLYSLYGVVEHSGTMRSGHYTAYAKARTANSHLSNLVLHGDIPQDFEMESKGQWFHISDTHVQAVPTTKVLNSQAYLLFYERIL
In short: as §1

Measured: log2 ratio of Biotin-Ahx-Ub-VS probe labelling

Cc1ccc(CC(NC(=O)CCl)c2ccccn2)cc1.Cl (stereo not given)
inactive: OTUD6B 0.0158 | OTUD7B -0.295 | PRPF8 0.0556 | PSMD7 -0.125 | UCHL1 -0.621 | UCHL3 0.459 | UCHL5 0.179 | USP10 -0.00276 | USP15 0.0178 | USP16 0.0921
